PubChem BioAssay (NCATS)
Records with an inconclusive call do not appear. The source made the active and inactive calls. Calls come from the whole dose curve; as a rule, active = well fitted curve in the direction sought with a large enough effect; inconclusive = small, poorly fitted or top-dose-only effect, or another doubt; inactive = no such curve, though single readings can be large; an effect the other way counts as inactive or inconclusive.

What was measured:
[1] = molecular target: Cytochrome P450 3A7 (Homo sapiens) (UniProt P24462); test: Cytochrome P450 family 3 subfamily A member 7 (CYP3A7) small molecule antagonists: luciferase biochemical qHTS assay (AID 1963596); note: nearly all actives have a fitted effect of over 40% in size; note: potency is the fitted concentration of half-maximal effect
Sequence of Cytochrome P450 3A7 (Homo sapiens) (P24462 whole entry, looked up): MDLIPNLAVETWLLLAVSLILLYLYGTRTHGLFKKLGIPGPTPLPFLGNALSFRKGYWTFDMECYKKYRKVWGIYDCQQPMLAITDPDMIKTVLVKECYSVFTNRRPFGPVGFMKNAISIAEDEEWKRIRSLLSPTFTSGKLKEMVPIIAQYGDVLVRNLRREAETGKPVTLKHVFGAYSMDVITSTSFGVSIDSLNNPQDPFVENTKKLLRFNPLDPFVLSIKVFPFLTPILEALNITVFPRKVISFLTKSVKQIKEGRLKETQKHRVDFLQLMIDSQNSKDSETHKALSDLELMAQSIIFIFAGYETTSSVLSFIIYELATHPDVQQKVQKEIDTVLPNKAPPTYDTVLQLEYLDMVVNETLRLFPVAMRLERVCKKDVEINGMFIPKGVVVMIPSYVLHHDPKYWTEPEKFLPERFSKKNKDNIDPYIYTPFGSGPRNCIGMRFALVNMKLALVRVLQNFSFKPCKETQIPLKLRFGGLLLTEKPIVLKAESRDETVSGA
Procedure, shortened: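 Enzyme-substrate mix + cpd (DMSO), 10 min RT; + NADPH regen system, 1 h RT; + luciferin detection reagent, 20 min RT; luminescence read. Proluciferin substrate, P450-Glo format, 1536-well qHTS.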

[2] = Viability qHTS for spleen associated tyrosine kinase inhibitor (SYKi) drug resistant MV4-11 cells (AID 1963824); note: nearly all actives have a fitted effect of over 35% in size; note: potency is the fitted concentration of half-maximal effect
Procedure, shortened: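 SYK inhibitor-resistant MV4-11 AML cells, 500 per well, added to predispensed compounds and incubated 72 hr at 37 C, 5% CO2. Viability measured by CellTiter-Glo luminescence after 10 min at room temperature.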

[3] = Cellular viability qHTS for adrenocortical cancer (ACC) cell line SW-13 (AID 1963989); settings: SW-13 ACC cells viability, CellTiter-Glo, 48 h; activity (max response): hits give low values;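 note: cells grown in serum-free medium with ITS supplement; % is set by controls: 0 for no effect and ±100 for the full control effect; nearly all actives have a fitted effect of over 65% in size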
Procedure, shortened: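 Here, serum-free SW-13 cultures were dosed up to 46 uM. Following 48 h, ATP-dependent luminescence (CellTiter-Glo) reported viable cells, and logistic modeling produced IC50 values.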

[4] = Cellular viability qHTS for adrenocortical cancer (ACC) cell line NCI-H295R (AID 1963990); note: nearly all actives have a fitted effect of over 60% in size; note: potency is the fitted concentration of half-maximal effect
Procedure, shortened: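 Viability of NCI-H295R after 48 h of treatment (final up to 46 uM) measured through cellular ATP luminescence.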

[5] = Quantitative highthroughput screen to assess conditional lethalithy of NOMO1 cells grown in RPMI1640 with untreated serum (RPMI+s) (AID 1963876);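 note: 100% = DMSO wells and 0% = empty wells without cells; nearly all actives have a fitted effect of over 35% in size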
Procedure, shortened: (§1)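 Each medium arm—HPLM with 10% dialyzed FBS, or RPMI1640 with 5 mM glucose and 10% untreated or dialyzed FBS—was screened against an 11-point, 3-fold compound titration for 48 h at 37 °C, with CellTiter-Glo luminescence as endpoint.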

[6] = Quantitative highthroughput screen to assess conditional lethalithy of NOMO1 cells grown in RPMI1640 with dialyzed fetal bovine serum (RPMI+ds) (AID 1963877);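 note: series mostly up to about 46 µM; 100% = DMSO control wells and 0% = empty wells; nearly all actives have a fitted effect of over 30% in size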
Procedure, shortened: as §1

[7] = Quantitative highthroughput screen to assess conditional lethalithy of NOMO1 cells grown in Human Plasma-Like Medium with dialyzed fetal bovine serum (HPLM+ds) (AID 1963878);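 note: 100% = DMSO wells and 0% = empty wells on each plate; nearly all actives have a fitted effect of over 35% in size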
Procedure, shortened: as §1

[8] = Quantitative highthroughput screen to assess conditional lethalithy of P12 Ichikawa cells grown in Human Plasma-Like Medium with dialyzed fetal bovine serum (HPLM+ds) (AID 1963879); settings: Potency: viability; note: series mostly up to about 46 µM; nearly all actives have a fitted effect of over 35% in size
Procedure, shortened: as §1

[9] = Quantitative highthroughput screen to assess conditional lethalithy of P12 Ichikawa cells grown in RPMI1640 with dialyzed fetal bovine serum (RPMI+ds) (AID 1963880); settings: Potency: P12-Ichikawa viability
Procedure, shortened: as §1

[10] = Quantitative highthroughput screen to assess conditional lethalithy of P12 Ichikawa cells grown in RPMI1640 with untreated serum (RPMI+s) (AID 1963881); settings: Potency: viability
Procedure, shortened: as §1

[11] = Quantitative highthroughput screen to assess conditional lethalithy of SEM cells grown in Human Plasma-Like Medium with dialyzed fetal bovine serum (HPLM+ds) (AID 1963882)
Procedure, shortened: as §1

[12] = Quantitative highthroughput screen to assess conditional lethalithy of SEM cells grown in RPMI1640 with dialyzed fetal bovine serum (RPMI+ds) (AID 1963884)
Procedure, shortened: as §1

[13] = Quantitative highthroughput screen to assess conditional lethalithy of SEM cells grown in RPMI1640 with unreated serum (RPMI+s) (AID 1963883)
Procedure, shortened: as §1

Cc1ccc(Cl)c(OCC(O)CNC(C)(C)C)c1 (stereo unspecified)
inactive: Potency [1] | Potency [2] | activity (max response) [3] 1.06% | Potency [4]

CCOc1ccccc1OCC1CNCCO1 (stereo unspecified)
inactive: Potency [1] | Potency [2] | activity (max response) [3] -0.481%

O=C(NCC(=O)N1CCCC1)Nc1ccc2cnccc2c1
inactive: Potency [1] | activity (max response) [3] -10.6% | Potency [4]
active: Potency [2] 8.2 µM

C[C@H]1O[C@H](O[C@H]2[C@H](O)[C@@H](O)[C@@H](O[C@H]3[C@H](O)[C@@H](O)[C@H](O)O[C@@H]3CO)O[C@@H]2CO)[C@H](O)[C@@H](O)[C@@H]1N[C@H]1C=C(CO)[C@@H](O)[C@H](O)[C@H]1O
inactive: Potency [1] | Potency [2] | activity (max response) [3] -2.85% | Potency [4]

CCCCCC[C@@H](CCC)C(=O)O
inactive: Potency [1] | Potency [2] | activity (max response) [3] 6.05% | Potency [4]

Cc1c(C(=O)N2CCOc3ccc(-c4ccc(N)nc4)cc3C2)ccc(S(C)(=O)=O)c1F
inactive: Potency [1]
active: Potency [2] 3.26 µM | Potency [4] 8.91 µM

CC(=O)N1C[C@H](O)C[C@H]1C(=O)O
inactive: Potency [1] | Potency [2] | activity (max response) [3] 0.891% | Potency [4]

CCC(C(=O)NC(=O)NC(C)=O)c1ccccc1 (stereo unspecified)
inactive: Potency [1] | Potency [2] | Potency [4]

CNC(=O)Oc1ccc2c(c1)[C@]1(C)CCN(C)[C@@H]1N2C
inactive: Potency [1] | Potency [2] | Potency [4]

COc1ccc(C(Cl)=C(c2ccc(OC)cc2)c2ccc(OC)cc2)cc1
inactive: Potency [1] | Potency [2] | Potency [4]

C[C@@H](O)[C@H]1C(=O)N2C(C(=O)O)=C(SCCN=CN)C[C@H]12
inactive: Potency [1] | Potency [2] | Potency [4]

C[C@@H]1CCC[C@H](C)N1CCCC(O)(c1ccccc1)c1ccccn1 (stereo partly specified)
inactive: Potency [1] | Potency [2] | activity (max response) [3] -5.41% | Potency [4]

O=c1c(-c2ccc(O)cc2)coc2cc(OC3O[C@H](CO)[C@H](O)[C@H](O)[C@H]3O)cc(O)c12 (stereo partly specified)
inactive: Potency [1] | Potency [5] | Potency [6] | Potency [7] | Potency [8] | Potency [9] | Potency [10] | Potency [11] | Potency [12]

CC[N+](CC)(CC(=O)Nc1c(C)cccc1C)Cc1ccccc1
inactive: Potency [1] | Potency [2] | activity (max response) [3] 1.59% | Potency [4]

CCN(CC)CC#CCOC(=O)C(O)(c1ccccc1)C1CCCCC1 (stereo unspecified)
inactive: Potency [1] | Potency [5] | Potency [6] | Potency [7] | Potency [8] | Potency [9] | Potency [10] | Potency [11] | Potency [13] | Potency [12]

COc1ccc(C(=O)N2CCN(CC(=O)N3CCOCC3)CC2)cc1
inactive: Potency [1] | Potency [2] | Potency [4]

Cc1cc(=O)n(-c2ccccc2)n1C
inactive: Potency [1] | Potency [2] | Potency [4]

OCCc1ccccc1
inactive: Potency [1] | Potency [2] | activity (max response) [3] 10.1% | Potency [4]

CC[C@@H](CO)NCCN[C@@H](CC)CO
inactive: Potency [1] | Potency [2] | activity (max response) [3] 14% | Potency [4]

CC(=O)NO
inactive: Potency [1] | Potency [2] | activity (max response) [3] 11.6% | Potency [4]

CCN(CC)S(=O)(=O)c1ccc(C(=O)O)cc1
inactive: Potency [1] | Potency [2] | activity (max response) [3] -2.24% | Potency [4]

CN1CCN(C(=O)C2CCCCC2)CC1
inactive: Potency [1] | Potency [2] | activity (max response) [3] 7.59% | Potency [4]

Nc1ncn([C@@H]2O[C@H](CO)[C@@H](O)[C@H]2O)c(=O)n1
inactive: Potency [1] | Potency [4]
active: Potency [2] 1.66 µM

CCOC(=O)c1cccc(N)c1
active: Potency [1] 27.5 µM
inactive: Potency [2] | Potency [4]

CC(=O)NC[C@H]1CN(c2ccc(N3CCOCC3)c(F)c2)C(=O)O1
inactive: Potency [1] | Potency [5] | Potency [6] | Potency [7] | Potency [8] | Potency [9] | Potency [10] | Potency [11] | Potency [13] | Potency [12] | activity (max response) [3] 5.63%

CCCOC(=O)c1ccc(O)cc1
active: Potency [2] 0.0863 µM
inactive: Potency [1] | Potency [4]

CC(=O)O[C@H]1C[C@@H]2CC[C@@H]3[C@H](CC[C@@]4(C)[C@H]3C[C@H]([N+]3(C)CCCCC3)[C@@H]4OC(C)=O)[C@@]2(C)C[C@@H]1N1CCCCC1
inactive: Potency [1] | Potency [2] | Potency [4]

CNC(=O)c1ccc(-c2cnc3ncc(Cc4ccc5ncccc5c4)n3n2)cc1F
inactive: Potency [1] | Potency [5] | Potency [6] | Potency [7] | Potency [8] | Potency [9] | Potency [10] | Potency [11] | Potency [13] | Potency [12] | Potency [4]

CC(C)(C)c1cc(C=O)cc(C(C)(C)C)c1O
inactive: Potency [1] | Potency [2] | Potency [4]

COc1nccnc1NS(=O)(=O)c1ccc(N)cc1
inactive: Potency [1] | Potency [2] | activity (max response) [3] 1.63% | Potency [4]

O=c1[nH]cnc2nc[nH]c12
inactive: Potency [1] | Potency [2] | activity (max response) [3] 10.3% | Potency [4]
